The values below come from PubChem BioAssay (EPA / NIEHS).

Experiment [1] can be described thus: CCTE_Simmons_CellTiterGLO_HEK293T: Viability Assessment in CCTE's Assays for Thyroperoxidase (TPO) Inhibition, Simmons Lab (AID 2283665).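 For AC50: cells exposed to compound for 24 h before readout; actives reduce ATP signal below DMSO vehicle meaning cytotoxicity.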 The gist of the method:
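HEK293T cells in DMEM with 1% FBS, dosed 24 h at 37C with 8 concentrations, 5 nM–87.5 uM final, 0.5% DMSO. ATP measured by CellTiter Glo luminescence; loss of signal vs DMSO, three biological replicates.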

Experiment [2] can be described thus: Tanguay_ZF_120hpf_TR_legacy: (Legacy) Oregon State University Tanguay Lab 120 Hour Post-fertilization zebrafish Assay for Touch Response (AID 2283667). The gist of the method: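 Tropical 5D wild-type zebrafish embryos statically exposed to 120 hpf at 28°C, sealed and dark-covered, 0.64% DMSO final; touch response scored as present/absent by brightfield microscopy at 120 hpf. Trimethyltin chloride 5 uM positive control; dead embryos not scored.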

Experiment [3] in a line: CCTE_Padilla_ZF_144hpf_TERATOSCORE: (Legacy) CCTE's 144 Hour Post-fertilization zebrafish Assay Teratoscore, Padilla Lab (AID 2283679; active = hit-call score of the fitted dose curve at least 0.9, where 1 is the maximum; inactive = score below 0.9;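 for AC50: zebrafish embryos with chorions exposed by immersion from 6-8 hpf to 5 dpf with daily renewal; teratogenicity score from eye scoring of death hatching and malformations at 144 hpf; higher score means more developmental defects relative to DMSO baseline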). The method, boiled down: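 Larvae scored by eye at 144 hpf for death, hatching and malformations after a day in clean Hanks'. Before that, daily-renewed exposure at 80 uM (0.4% DMSO, 26C) from roughly 6-8 hpf through 5 dpf, 4 embryos per chemical.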

A short description of experiment [4]: STM_H9_OrnithineISnorm_perc: Stemina devTOX quickPredict H9 human embryonic stem cell (hESC)-based Assay for Ornithine (ORN) Metabolite Biomarker, Normalized (AID 2283712; active = hit-call score of the fitted dose curve at least 0.9, where 1 is the maximum; inactive = score below 0.9;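 note: ornithine released into spent medium during last day measured by mass spectrometry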). The gist of the method:
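Undifferentiated H9 hESCs exposed 72 h with daily media and compound renewal; final 24-h conditioned medium analysed by UPLC-HRMS. Ornithine peak area normalised to spiked C13 standard and to median 0.1% DMSO control; viability by CellTiter-Fluor.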

Experiment [5] can be described thus: STM_H9_CystineISnorm_perc: Stemina devTOX quickPredict H9 human embryonic stem cell (hESC)-based Assay for Cystine (CYSS) Metabolite Biomarker, Normalized (AID 2283713; active = hit-call score of the fitted dose curve at least 0.9, where 1 is the maximum; inactive = score below 0.9). The gist of the method: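 Undifferentiated H9 hESCs exposed 72 h, compound and media replaced every 24 h; final 24-h media analysed by UPLC-HRMS. Cystine normalized to C13 spike-in standard and median 0.1% DMSO control.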

Experiment [6] is described as follows: CEETOX_H295R_MTT_cell_viability: Viability Assessment in the CeeTox HT-H295R MTT Assay (AID 2283718; active = hit-call score of the fitted dose curve at least 0.9, where 1 is the maximum; inactive = score below 0.9). The gist of the method: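 Human H295R adrenal cells, prestimulated 48 h with 10 uM forskolin, were exposed 48 h to chemicals in 0.1% DMSO. Viability was measured in the same wells by MTT (0.5 mg/ml, 4 h, 37 C), absorbance 570/650 nm, as percent of controls.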

Experiment [7] is described as follows: Tanguay_ZF_120hpf_ActivityScore_legacy: (Legacy) Oregon State University Tanguay Lab 120 Hour Post-fertilization zebrafish Assay Score for Activity (AID 2283742).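 For AC50: dechorionated Tropical 5D wild-type zebrafish embryos held singly per well; static exposure from 6 hpf until 120 hpf at 28 °C.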 The gist of the method: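 Dechorionated Tropical 5D embryos, one per well from 6 hpf, statically exposed to 120 hpf at 28 °C in 0.64% DMSO. Mortality and malformations scored binary by brightfield microscopy; activity score combines 18 endpoints, fitted positively versus DMSO.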

Experiment [8] has as its system Thyroperoxidase (TPO), gene 445522. Nature of the experiment: CCTE_Simmons_GUA_TPO: CCTE's Guaiacol Assay for Thyroperoxidase (TPO) Inhibition, Simmons Lab (AID 2283750). The method, boiled down: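 Porcine thyroid microsomes (25 ug) in 200mM potassium phosphate, preincubated 30 s at 37C with compound (8 concentrations, 5 nM–87.5 uM) and 35mM guaiacol; 1mM H2O2 starts reaction. Absorbance change at 450nm over first 80 s; loss of signal versus DMSO, three replicates.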

Experiment [9] can be described thus: STM_H9_OrnCyssISnorm_ratio: Stemina devTOX quickPredict H9 human embryonic stem cell (hESC)-based Assay for Ornithine (ORN):Cystine (CYSS) Ratio (AID 2283714). The method, boiled down: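 Undifferentiated H9 hESCs exposed 72 h, media and compound replaced every 24 h; final 24-h conditioned media deproteinized and analysed by UPLC-HRMS against C13 spike-ins. Value is the internal-standard-normalized ORN/CYSS ratio versus 0.1% DMSO.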

Values joined by “and” are separate entries in the source; they are usually repeats but may differ in a detail not shown here. Identical values can stand only once. Inconclusive results are not listed. Active and inactive are the calls of the source. Rule for the calls, unless noted: active = hit-call score of the fitted dose curve at least 0.9, where 1 is the maximum; inconclusive = response in the unintended direction; inactive = score below 0.9.

Regarding `CCC(C)(C)C(=O)O[C@H]1C[C@@H](C)C=C2C=C[C@H](C)[C@H](CC[C@@H]3C[C@@H](O)CC(=O)O3)[C@H]21`, the AC50 in [1] is 43.8 µM (active); in [2] it was 0.664 µM (active); in experiment [3] it was 115 nM (active) and 2.58 nM (active) and 7.92 nM (active); in experiment [4], 0.000728 µM (active); in experiment [7], 0.403 µM (active). Moreover, the result in [5] and in experiment [6] was inactive.

In the case of `CCCN(C1CCN(C(=O)C2CCNCC2)CC1)[C@@H]1CCc2ccc(OC)cc2C1`, in [1], the AC50 is 18.2 µM (active). In addition, the result in [2], in [3] and in experiment [7] was inactive.

As to `CCNc1ccccc1`, the compound was called inactive in [1], in [2], in [7] and in experiment [8].

Take `Nc1ccc(Nc2ccccc2)cc1`: the AC50 in experiment [1] was 38.4 µM (active); in experiment [3], 10.1 µM (active); in experiment [4] it was 4.61 µM (active); in [5], 2.69 µM (active); in experiment [9], 3.03 µM (active); in experiment [7], 30.1 µM (active). The call in [6] was inactive.

Regarding `CCn1nc(Cc2ccccc2)cc1C1CCN(C[C@H]2C[C@H](N(C)[C@@H](C(=O)O)C(C)C)C[C@@H]2c2cccc(F)c2)CC1`, the AC50 in experiment [1] is 42.8 µM (active). For the same compound, the compound was called inactive in experiment [2] and in experiment [7].

Turning to `O=c1n(CC2CO2)c(=O)n(CC2CO2)c(=O)n1CC1CO1` (stereo not drawn), the result in experiment [1], in experiment [2] and in [7] was inactive. Also, the figures for the AC50 in [4], in experiment [5] and in experiment [9] were 0.49 µM (active), 0.166 µM (active) and 0.295 µM (active), respectively.

On to `O=C(O)c1cccc(N(Cc2cccnc2)c2ccc(OC(F)F)c(OC(F)F)c2)c1`, for which the outcome in [1], in experiment [2], in [6] and in [7] was inactive. Also, the AC50 in [3] was 26.5 µM (active).

As to `C[C@](N)(Cc1ccc(O)c(O)c1)C(=O)O`, the AC50 in [1] was 39.8 µM (active). Besides, the call in experiment [2], in [6] and in [7] was inactive.

As to `CC(C)=CCCC(C)CCO` (stereo not drawn), the compound was called inactive in [1], in experiment [2] and in experiment [7].
